KDM5B inhibitor: inhibitors of human KDM5B histone demethylase | Q9UGL1 | KDM5B demethylase, FDH-coupled NADH fluorescence (FDH is formaldehyde dehydrogenase) | Potency, µM (doses to about 57.7 µM), hits mostly inhibitors | 220,000 tested, 2.6% active; active = well fitted inhibition curve with a large enough effect; inconclusive = small, poorly fitted or top-dose-only effect; inactive = no such curve, though single readings can be large or run the other way; also: nearly all actives have a fitted effect of over 70% in size
Target sequence (Q9UGL1 whole entry, looked up): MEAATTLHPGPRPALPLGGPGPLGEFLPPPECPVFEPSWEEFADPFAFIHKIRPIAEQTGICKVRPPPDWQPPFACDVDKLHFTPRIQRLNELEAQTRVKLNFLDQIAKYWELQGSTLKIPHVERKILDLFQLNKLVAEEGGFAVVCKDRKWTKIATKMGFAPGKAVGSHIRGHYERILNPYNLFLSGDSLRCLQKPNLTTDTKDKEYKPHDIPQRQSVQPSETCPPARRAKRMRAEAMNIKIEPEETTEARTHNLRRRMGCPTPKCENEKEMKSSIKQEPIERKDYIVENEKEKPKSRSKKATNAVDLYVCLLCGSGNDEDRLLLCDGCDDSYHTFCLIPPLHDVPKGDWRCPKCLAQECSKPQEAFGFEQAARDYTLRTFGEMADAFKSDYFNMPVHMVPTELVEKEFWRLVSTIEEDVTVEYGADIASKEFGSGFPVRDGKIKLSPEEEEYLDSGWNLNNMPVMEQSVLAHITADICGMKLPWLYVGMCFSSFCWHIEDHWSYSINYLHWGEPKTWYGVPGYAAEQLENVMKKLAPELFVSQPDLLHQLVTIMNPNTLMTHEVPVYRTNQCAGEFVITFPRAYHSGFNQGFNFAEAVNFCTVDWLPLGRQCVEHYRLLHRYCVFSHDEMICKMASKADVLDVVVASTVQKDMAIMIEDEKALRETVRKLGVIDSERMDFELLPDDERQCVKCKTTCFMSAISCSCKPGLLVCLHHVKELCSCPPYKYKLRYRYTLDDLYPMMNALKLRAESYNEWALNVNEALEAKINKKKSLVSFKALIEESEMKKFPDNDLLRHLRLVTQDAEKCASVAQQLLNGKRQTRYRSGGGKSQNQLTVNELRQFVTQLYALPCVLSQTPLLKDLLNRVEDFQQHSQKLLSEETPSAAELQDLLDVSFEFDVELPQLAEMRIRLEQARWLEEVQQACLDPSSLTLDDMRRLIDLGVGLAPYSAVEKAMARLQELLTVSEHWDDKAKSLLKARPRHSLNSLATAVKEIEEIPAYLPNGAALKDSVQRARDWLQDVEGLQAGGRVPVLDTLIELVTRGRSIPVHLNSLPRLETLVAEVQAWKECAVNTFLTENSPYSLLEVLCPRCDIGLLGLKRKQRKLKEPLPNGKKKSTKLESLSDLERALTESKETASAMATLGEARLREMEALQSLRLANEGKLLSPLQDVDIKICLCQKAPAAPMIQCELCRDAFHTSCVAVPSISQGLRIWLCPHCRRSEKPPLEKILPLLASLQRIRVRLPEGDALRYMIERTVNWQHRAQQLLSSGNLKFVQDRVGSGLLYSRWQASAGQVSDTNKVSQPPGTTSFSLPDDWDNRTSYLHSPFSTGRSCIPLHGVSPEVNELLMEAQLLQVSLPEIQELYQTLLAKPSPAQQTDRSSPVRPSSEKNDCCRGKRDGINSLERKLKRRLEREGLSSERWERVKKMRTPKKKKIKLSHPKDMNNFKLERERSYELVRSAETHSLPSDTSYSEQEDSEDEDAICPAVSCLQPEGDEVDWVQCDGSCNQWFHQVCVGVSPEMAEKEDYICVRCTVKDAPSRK
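Inhibition is measured as reduced NADH fluorescence generation from FDH coupling to formaldehyde release. Truncated KDM5BΔAP at 200 nM final acts on H3K4me3 peptide (12.5 µM in substrate mix) in pH 7.5 HEPES buffer with Tween-20, 30 min, room temperature.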
IP6K1 inh: inhibitors of human IP6K1; AID 1645851; 140,000 tested, 0.81% active; Q92551; activity change, % (series mostly up to about 58 µM); IP6K1 kinase, ADP-Glo luminescence, 2 h; hits give low values; in the data active = activity change below about -25%
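ADP-Glo luminescence measures ADP made by human IP6K1 during a 2 h RT reaction with ATP/IP6 (mix at 1.3 mM/130 uM); top library doses 57.5 and 19.1 uM final.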
Of the large screens only hits and unclear results are named; the others gave an inactive call. The list is not random: actives were taken first. Their share in the collection is about 2.8%.

CC(C)NC(=O)c1ccnc(-c2ccccc2S(=O)(=O)NC(C)(C)C)c1	none
COC1C(=O)N(c2cccc(F)c2)C12CCN(C(=O)c1cc3ccccc3[nH]1)CC2 (centres undefined)	KDM5B inhibitor inconclusive
CC(C)S(=O)(=O)CCNc1nccc(-c2cccnc2)n1	KDM5B inhibitor 31.6µM
Cc1cccc(NC(=O)Cn2ccn3nc4c(c3c2=O)CCCC4)c1	KDM5B inhibitor inconclusive
Cc1ccc(C)c(N2CCN(C(=O)c3noc(-c4ccc[nH]c4=O)n3)CC2)c1	KDM5B inhibitor 28µM
O=C1CCC2(C(=O)NCCCN3CCCc4ccccc43)CCCC=C2N1C1CCCC1 (centres undefined)	none (no result: KDM5B inhibitor)
COc1cc(-c2onc(C)c2C(=O)NCC2CCCO2)cc(OC)c1OC (centres undefined)	KDM5B inhibitor 28.2µM
Cc1noc(C)c1-c1cc(-c2ccccc2C(F)(F)F)cn2cncc12	KDM5B inhibitor 39.8µM
COc1cccc([S+](=O)([O-])N2CCC3(C2)N=C(c2cccnc2)C(=O)N3)c1 (centres undefined)	KDM5B inhibitor 28µM
O=[N+]([O-])c1ccc(-n2ccc3ccccc32)cc1	none (no result: IP6K1 inh)
O=C(NCc1ccc2c(c1)OCO2)c1cc(-c2cccc(C(F)(F)F)c2)c2nncn2n1	none (no result: KDM5B inhibitor)
Cc1c(-c2ccccc2F)[nH]c2ccc(CNC(=O)CCc3cnccn3)cc12	KDM5B inhibitor 13µM
O=c1c2c(nc3cc[nH]n13)CCN(S(=O)(=O)c1ccc3c(c1)CCC3)C2	KDM5B inhibitor inconclusive
Cc1ccc(OCc2nc(C3CCCN3C(=O)Nc3ccccc3)no2)cc1 (centres undefined)	none (no result: KDM5B inhibitor)
CC(C)CNC(=O)c1ccc2nnc(-c3cc(C(F)(F)F)cc(C(F)(F)F)c3)n2c1	none (no result: KDM5B inhibitor)
CCOCC(=O)N1CCc2nc3cc(-c4ccc(OC)cc4)[nH]n3c(=O)c2C1	KDM5B inhibitor 25.1µM
Cn1nc(C2CCCN2)c2c(C(=O)NCc3ccc(F)cc3)cc(C3CC3)nc21 (centres undefined)	KDM5B inhibitor 79.4µM
O=c1c2nc(-c3cccc(O)c3)ccc2ncn1-c1ccccc1	none
CCOc1ccc(S(=O)(=O)c2cn(Cc3cc(C)ccc3C)c3ccc(OCC)cc3c2=O)cc1	none
COc1cccc(CNC(=O)[C@@H]2CCCN2C(=O)c2cccc(-c3ccccc3OC)c2)c1	none (no result: KDM5B inhibitor)
O=C(c1cc(-c2ccccc2)n[nH]1)N1CCc2c(nc(-c3ccc(F)cc3)[nH]c2=O)C1	none
CN1CCC(NC(=O)C(C)(C)Oc2nn(Cc3cccc(Cl)c3)c3ccccc23)CC1	KDM5B inhibitor inconclusive
CCOc1ccc(-c2cc3c(=O)n(CCNC(=O)c4cccc5[nH]ccc45)ccn3n2)cc1	KDM5B inhibitor 28µM
Cc1oc(-c2cccc(Cl)c2)nc1CN1CCN(C(=O)c2ccco2)CC1	none (no result: IP6K1 inh)
COc1ccc2cc(CN3CCC(CO)CC3)c(-c3ccc(Cl)cc3)nc2c1	KDM5B inhibitor inconclusive
CC(C)C(=O)NC(C)C(=O)N1CCN(c2ccccn2)CC1 (centres undefined)	KDM5B inhibitor inconclusive
C=CCn1cc2c3c(cccc31)[C@H](CC(C)C)N[C@H](C(=O)NCCN1CCOCC1)C2	KDM5B inhibitor inconclusive
COc1ccc(-c2cc(N3CCOCC3=O)c3cncn3c2)cc1OC	KDM5B inhibitor inconclusive
Cc1ccc(-c2ccc3nnc(CNC(=O)c4cc(F)ccc4F)n3n2)cc1	KDM5B inhibitor 25.1µM
CC(C)c1nccn1CCCNC(=O)c1ccc(-c2ccccc2F)nc1	none
O=C(c1noc2c1CCCC2)N1CCOc2ccc(CN3CCN(c4ccccn4)CC3)cc2C1	none
O=C(C1CCN([S+](=O)([O-])c2cccs2)CC1)N1CCCC(c2nc3ccncc3[nH]2)C1 (centres undefined)	none (no result: KDM5B inhibitor)
Cc1ccc(F)cc1S(=O)(=O)NC1CCN(c2ccc(=O)n(CC3CC3)n2)CC1	KDM5B inhibitor 28.2µM
COc1ccccc1CCC(=O)NC(C)C(=O)N1CCN(c2ccccn2)CC1 (centres undefined)	KDM5B inhibitor 25.1µM
O=C1CN(C(=O)c2cnc3ccccn3c2=O)CCN1Cc1ccc(F)cc1	KDM5B inhibitor 28µM
C#CCNC(=O)c1nc(-c2ccc(F)cc2)c2ccccn12	none
O=C(O)C(c1c[nH]c2ccc(Br)cc12)N1CCN(Cc2ccc(Cl)cc2Cl)CC1 (centres undefined)	none (no result: IP6K1 inh)
CCc1cccc2c(C(CC(=O)NCc3ccco3)c3ccc(OC)c(OC)c3)c[nH]c12 (centres undefined)	KDM5B inhibitor inconclusive
COc1cc(/C=C/C(=O)c2ccc(C#N)cc2)cc(Br)c1O	none (no result: IP6K1 inh)
Cc1c(-c2ccc(F)cc2)[nH]c2ccc(CNC(=O)c3n[nH]c4c3CCCC4)cc12	KDM5B inhibitor 10µM
C[S+](=O)([O-])c1ccc(-c2cc(C(=O)NCCc3ccc(Cl)cc3)nn3cccc23)cc1	none
C#CCNC(=O)c1ccc(-c2ccc(OC)nn2)cc1Cl	none (no result: KDM5B inhibitor)
COc1ccc(-c2cc3c(=O)n(CCNC(=O)c4ccc(C)s4)ccn3n2)cc1	none
COc1ccc(S(=O)(=O)N2CCc3nc4cc[nH]n4c(=O)c3C2)cc1Cl	KDM5B inhibitor 25µM
Cc1nn(-c2ccccc2)c2c1C(C(C)C)N(C1CCN([S+](=O)([O-])c3cccc(C(F)(F)F)c3)C1)C2=O (centres undefined)	none (no result: KDM5B inhibitor)
Cc1cc(=O)n(CC(=O)Nc2ccc(Br)cc2F)c(N2CCc3ccccc3C2)n1	KDM5B inhibitor 14.1µM
O=C(NCc1cccc(Cl)c1)c1ccc2nc(-c3ccccn3)oc2c1	none (no result: KDM5B inhibitor)
Cc1cccc(NC(=O)Cn2ccn3nc4c(c3c2=O)CCCC4)c1C	KDM5B inhibitor 28µM
COCCn1cnnc1SCc1ccc(Br)cc1	none (no result: IP6K1 inh)
COc1ccc(C(=O)N[C@@H]2CN(c3ncccn3)C[C@H]2CN(C)C)cn1	KDM5B inhibitor inconclusive
CC(=O)Nc1ccc(CC(=O)N2CCc3c(nc4cc(-c5ccccc5)[nH]n4c3=O)C2)cc1	KDM5B inhibitor 22.4µM
Cc1ccccc1-c1cc(C(=O)NCc2cccnc2)c2c(c1)ncn2C	KDM5B inhibitor inconclusive
C=CCNC(=O)c1cccn2nccc12	KDM5B inhibitor 31.6µM
CC(=O)Nc1ccc(CN2C[C@@H](F)[C@@H](OCc3nc4ccccc4n3C)C2)cc1	KDM5B inhibitor 31.6µM
COc1ccc(-c2ccnc3nc(Cc4ccc(F)cc4)nn23)cc1	none
Cc1cccc(-c2cccc(NC(=O)C3CCCN(C(=O)c4cccc(C)n4)C3)c2)c1 (centres undefined)	none
O=C(N[C@H]1C[C@H]2C(=O)NC[C@@H](CCC(=O)N3CCN(c4ccccn4)CC3)N2C1)c1ccccc1	KDM5B inhibitor 25.1µM
Cc1nn(-c2ccccc2)c2c1C(C(C)C)N(C1CCN(C(=O)C(C)(C)C)C1)C2=O (centres undefined)	none (no result: KDM5B inhibitor)
CC(=O)N1CCC(N2CC[C@H](c3nc4ccccc4s3)C2)CC1	KDM5B inhibitor 32µM
O=c1cc(-c2cccnc2)nc(-c2ccc(CN3CC[C@@H](O)C3)cc2)[nH]1	none
CC1=C/C(=N\NC(=S)Nc2ccccc2C)CC1	none (no result: IP6K1 inh)
COC(=O)N(C)Cc1cccc(N2CCN(C(=O)c3c(Cl)cccc3Cl)CC2)c1	none (no result: KDM5B inhibitor)
Cc1ccccc1C(=O)NC1CCN(c2ccc3nnc(C)n3n2)C1 (centres undefined)	none (no result: KDM5B inhibitor)
O=C(Cc1ccc(Cl)cc1)NC1CCN(c2nccc(Nc3ccccc3Cl)n2)CC1	none (no result: KDM5B inhibitor)
COc1ccc(C(=O)NCc2nnc3c(-c4nc(C(C)C)no4)cccn23)cc1F	KDM5B inhibitor 32µM
Cc1ccc(C(=O)NC(=S)NNC(=O)c2ccc(NC(=O)c3ccccc3)cc2)cc1	none (no result: IP6K1 inh)
COc1ccc(-c2c(C(=O)NCCc3ccccc3F)nc3sccn23)cc1	none (no result: KDM5B inhibitor)
Cc1cc(C)c(CNC(=O)c2cc(-c3cnn(C)c3C)cc3c2OCCN3C)c(=O)[nH]1	KDM5B inhibitor 32µM
Cc1nn2c(c1-c1ccccc1[S+](C)(=O)[O-])N(CCCc1ccccc1)CCC2	KDM5B inhibitor 25.1µM

Compound activity: PubChem BioAssay, National Center for Advancing Translational Sciences (NCATS)
